Data published in PubChem BioAssay (NCATS).
Results filed as inconclusive are left out. Entries that show only a call come without a potency. Activity calls are given as the source filed them. The call rests on the fitted dose curve; in most records, active means well fitted curve in the direction sought with a large enough effect; inconclusive means small, poorly fitted or top-dose-only effect, or another doubt; inactive means no such curve, though single readings can be large; an effect the other way counts as inactive or inconclusive.

test: Confirmation and Secondary Assay for Modulators of Hemoglobin Beta Chain Splicing at IVS2 654 locus (AID 910); settings: HeLa EGFP-654 splicing reporter, GFP fluorescence, 48 h; series mostly up to 46.1 µM;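 further: HeLa cells stably carrying EGFP split by mutant beta-globin IVS2-654 intron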
Procedure, shortened: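 HeLa cells stably expressing EGFP interrupted by β-globin IVS2-654 intron, seeded overnight in Opti-MEM/2% FCS, then treated 2 days at 37 °C. Restored splicing read as total peak GFP intensity per well by laser scanning cytometry (488 nm excitation, 500–520 nm emission); 500 nM antisense PNA as control.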

SMILES | Potency
C#CC1(O)CCC2C3CCC4=CC(=O)CCC4(C)C3CCC21C (stereo not given) | inactive
O=C(O)CCCOc1ccc(Cl)cc1Cl | inactive
CCCCCCCCCCCCCCCC[N+](C)(C)C | inactive
CC(Cc1ccc(O)cc1)NCC(O)c1cc(O)cc(O)c1 (stereo not given) | inactive
CCC(=O)OC1CCC2C3CCC4=CC(=O)CC[C@@]4(C)C3CC[C@]12C (stereo not given in full) | inactive

test: qHTS Assay for Identification of Small Molecule Agonists for Thrombopoietin (TPO) Signaling Pathway (AID 917); settings: TPO signaling pathway reporter cells, agonist qHTS; series mostly up to 38.5 µM
Procedure, shortened: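 Cell-based luciferase reporter screen. Mouse Ba/F3 line stably expressing human TPO receptor; IL-3 removed overnight before plating. Co-treatment with compound and EC50 TPO (26 pM), 24 hrs at 37 C, then luminescence.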

SMILES | outcome
Clc1cnc(Oc2ccc(Oc3ncc(Cl)cc3Cl)cc2)c(Cl)c1 | inactive
O=C(O)Cc1cnc[nH]1 | inactive
CCCN1CCC[C@H](c2cccc(O)c2)C1 | inactive

test: Cell Viability - LYMP2-001 (AID 921); settings: LYMP2-001 lymphoblastoid cell viability; series mostly up to 92.2 µM;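 further: cells exposed to compound for 24 h at 37 °C; nearly all actives have a fitted effect of over 70% in size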
Procedure, shortened: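 Steps: seed 2500 lymphoblastoid cells/well; 5 hr, 37 C; add compound; 24 hr, 37 C; CellTiter-Glo reagent, 30 min room temperature; read luminescence. Concentration-response modeled by Hill equation for AC50.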

SMILES | Potency
CCOP(=O)(NC(C)C)Oc1ccc(SC)c(C)c1 (stereo not given) | inactive
OCCCBr | inactive
c1cc2ccc3cccc4ccc(c1)c2c34 | inactive
CCOCCOC(C)=O | inactive
C=CC(=O)NCNC(=O)C=C | inactive
C1CCC(NC2CCCCC2)CC1 | inactive
CN(C)NC(=O)CCC(=O)O | inactive
CCCCC(CC)COC(=O)c1ccccc1C(=O)OCC(CC)CCCC (stereo not given) | inactive
Nc1ccc(Sc2ccc(N)cc2)cc1 | inactive
CC(C)(O)C(=O)Nc1ccc([N+](=O)[O-])c(C(F)(F)F)c1 | inactive
O=C(O)COc1ccccc1 | inactive
Nc1ccc([N+](=O)[O-])cc1 | inactive
O=[N+]([O-])c1cc([N+](=O)[O-])c2ccccc2c1 | inactive
O=[N+]([O-])c1c2ccccc2cc2ccccc12 | inactive
O=[N+]([O-])c1c(Cl)c(Cl)cc(Cl)c1Cl | inactive
O=S(=O)(c1ccc(Cl)cc1)c1ccc(Cl)cc1 | inactive
CCCCCCCCc1ccc(O)cc1 | inactive
